Experimental data from PubChem BioAssay (Tox21).
Results filed as inconclusive are left out. Active and inactive are the calls of the source. Calls follow the shape of the full dose curve.

How the values were obtained:
[1] = target: Acetylcholinesterase (Homo sapiens) (UniProt P22303); assay: Acetylcholinesterase (AChE) small molecule antagonists: colormetric cell-based qHTS assay (AID 1347395); also: nearly all actives have a fitted effect of over 30% in size
In short: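 SH-SY5Y cells attached overnight, exposed to compound 30 min at 37 C, then given DTNB/acetylthiocholine; after 90 min at 37 C, colorimetric thiocholine read gives cellular AChE activity.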

[2] = target: Acetylcholinesterase (Homo sapiens) (UniProt P22303); assay: Acetylcholinesterase (AChE) small molecule antagonists: enzyme-based qHTS assay (AID 1347397); settings: Potency: AChE enzyme activity inhibition; outcome: AChE enzyme activity inhibition; also: nearly all actives have a fitted effect of over 55% in size
In short: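 Colorimetric DTNB readout of acetylthiocholine hydrolysis, 10 min at room temperature, after 30 min room-temperature exposure of 50 mU/mL recombinant human enzyme to compound; DMSO vehicle control.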

[3] = target: Acetylcholinesterase (Homo sapiens) (UniProt P22303); assay: Acetylcholinesterase (AChE) small molecule antagonists: fluorescence cell-based qHTS assay (AID 1347398); settings: Potency: AChE activity; outcome: AChE activity; also: nearly all actives have a fitted effect of over 50% in size
In short: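 Cellular AChE activity read as thiocholine from acetylthiocholine hydrolysis, detected by Thiolite Green fluorescence at 490/520 nm after 40 min at room temperature. Compounds were pre-incubated 30 min at 37 C on adherent SH-SY5Y cells.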

[4] = target: Acetylcholinesterase (Homo sapiens) (UniProt P22303); assay: Acetylcholinesterase (AChE) small molecule antagonists: enzyme-based qHTS assay with human liver microsomes (AID 1347399); settings: Potency: qHTS inhibition; outcome: qHTS inhibition; also: nearly all actives have a fitted effect of over 60% in size
In short: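 Recombinant human AChE (50 mU/mL in the enzyme mix) and human liver microsomes (0.25 mg/mL final) were preincubated with compound and NADPH (0.25 mg/mL final) for 30 min at 37 C. Acetylthiocholine/DTNB was then added; thiocholine was read colorimetrically after 10 min at room temperature.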

Measured: Potency

Acetylcholinesterase (Homo sapiens), sequence (P22303 whole entry, looked up): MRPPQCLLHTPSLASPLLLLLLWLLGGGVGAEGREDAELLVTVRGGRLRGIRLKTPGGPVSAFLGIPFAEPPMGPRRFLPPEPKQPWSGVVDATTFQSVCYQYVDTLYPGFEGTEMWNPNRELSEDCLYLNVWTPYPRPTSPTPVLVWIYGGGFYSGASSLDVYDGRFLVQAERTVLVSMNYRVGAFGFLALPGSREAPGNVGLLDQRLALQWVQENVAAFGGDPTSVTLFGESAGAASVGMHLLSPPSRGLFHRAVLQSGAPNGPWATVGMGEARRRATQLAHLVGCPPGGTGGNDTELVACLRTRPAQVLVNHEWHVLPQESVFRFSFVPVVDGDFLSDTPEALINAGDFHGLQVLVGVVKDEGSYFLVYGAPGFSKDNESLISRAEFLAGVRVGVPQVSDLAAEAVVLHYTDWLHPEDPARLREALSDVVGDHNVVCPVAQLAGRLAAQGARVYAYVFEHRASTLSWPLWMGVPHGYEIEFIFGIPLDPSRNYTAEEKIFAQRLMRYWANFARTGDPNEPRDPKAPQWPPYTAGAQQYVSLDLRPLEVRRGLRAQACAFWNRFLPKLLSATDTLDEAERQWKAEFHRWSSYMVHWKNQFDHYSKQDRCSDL

CCN(CC)C(=O)/C(C#N)=C/c1cc(O)c(O)c([N+](=O)[O-])c1
inactive: all assays above

CCCCCCCCCCCC(=O)OCC
inactive: all assays above

O=C(CCS)OCC(COC(=O)CCS)(COC(=O)CCS)COC(=O)CCS
inactive: all assays above

CCCCCCCCOC(=O)CCCCCCCCC(=O)OCCCCCCCC
inactive: all assays above

C=CC(=C)CCCC(C)(C)OC(C)=O
inactive: all assays above

O=S(O)CO
inactive: all assays above

O=C(O)c1cccnc1Nc1cccc(C(F)(F)F)c1
inactive: all assays above

CCc1cc(Cc2cc(CC)c(N)c(CC)c2)cc(CC)c1N
inactive: all assays above

COc1ccnc(CS(=O)c2nc3ccc(OC(F)F)cc3[nH]2)c1OC (stereo not given)
inactive: all assays above

CC(C)(C)N(CCO)CCO
inactive: all assays above

CCCCCCOC(=O)CCCCC(=O)OCCCCCC
inactive: all assays above

C=CCc1ccccc1OCC(O)CNC(C)C (stereo not given)
inactive: all assays above

Clc1cccnc1
inactive: all assays above

O=C(O)c1cc(C(=O)O)c(C(=O)O)cc1C(=O)O
inactive: all assays above

CN(C)CCN(C)CCO
inactive: all assays above
